Measured values taken from PubChem BioAssay AID1159580 (chemical genetic matrix, 2015).
The whole screen tested about 5,500 compounds, of which about 2,000 (36%) were called active. Roughly 18% stayed inconclusive and do not appear here. No stated cut-off is given here; in the data, active means normalized growth mostly below about 0.91 (no sharp cut-off); inconclusive means no clear call, values can overlap the other calls; inactive means mostly above about 0.92. The list shows a part of the results.

Test: chemical genetic growth profiling, strain panel (AID 1159580);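 further: tested at 20 µM; growth read once vehicle control cultures reached saturation at 30 °C; 1 = growth at the plate median or of vehicle wells; lower values mean less growth of the strain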
Conditions: S. cerevisiae deletion strains, growth OD

Measured: normalized growth

C/C=C(/C)C(=O)O[C@@H]1Cc2c(ccc3ccc(=O)oc23)OC1(C)C
inactive: locus YBR021W, strain FUR4, active compounds read low 1.08 | locus YBR229C, strain ROT2, active compounds read low 0.984 | locus YCL029C, strain bik1, active compounds read low 1.01 | locus YDL035C, strain GPR1, active compounds read low 0.974 | locus YDL074C, strain BRE1, active compounds read low 0.976 | locus YDL101C, strain DUN1, active compounds read low 1.01 | locus YDL134C, strain PPH21, active compounds read low 0.947 | locus YDL185W, strain tfp1, active compounds read low 1.01 | locus YDL192W, strain arf1, active compounds read low 0.977 | locus YDR101C, strain arx1, active compounds read low 1.03 | locus YDR150W, strain NUM1, active compounds read low 0.934 | locus YDR162C, strain NBP2, active compounds read low 0.927 | locus YDR318W, strain mcm21, active compounds read low 0.962 | locus YDR388W, active compounds read low 0.996 | locus YDR502C, strain sam2, active compounds read low 1.03 | locus YEL061C, strain CIN8, active compounds read low 0.95 | locus YER110C, active compounds read low 1 | locus YER155C, strain BEM2, active compounds read low 1 | locus YER167W, strain BCK2, active compounds read low 0.978 | locus YGL078C, strain dbp3, active compounds read low 0.991 | locus YGL086W, strain mad1, active compounds read low 1.02 | locus YGL248W, strain PDE1, active compounds read low 0.966 | locus YGR078C, strain PAC10, active compounds read low 0.987 | locus YGR135W, strain pre9, active compounds read low 0.97 | locus YGR252W, strain gcn5, active compounds read low 1.05 | locus YHR030C, strain SLT2, active compounds read low 0.992 | locus YHR079C, strain IRE1 (second series), active compounds read low 0.987 | locus YHR094C, strain hxt1, active compounds read low 0.989 | locus YHR129C, strain ARP1, active compounds read low 0.973 | locus YHR200W, strain rpn10, active compounds read low 1.01 | locus YIL066C, strain RNR3, active compounds read low 0.979 | locus YIL073C, strain SPO22, active compounds read low 0.96 | locus YIL125W, strain kgd1, active compounds read low 1 | locus YIR030C, strain dcg1, active compounds read low 0.989 | locus YJL095W, strain BCK1, active compounds read low 0.937 | locus YJL134W, strain LCB3, active compounds read low 0.985 | locus YJL168C, strain set2, active compounds read low 1 | locus YJL187C, strain SWE1 (second series), active compounds read low 0.984 | locus YJR043C, strain POL32, active compounds read low 1.01 | locus YJR075W, strain HOC1, active compounds read low 0.99 | locus YKL009W, strain mrt4, active compounds read low 0.987 | locus YKL068W, active compounds read low 0.983 | locus YKL085W, strain MDH1 (second series), active compounds read low 0.978 | locus YKL085W, strain MDH1, active compounds read low 0.978 | locus YKL190W, strain CNB1, active compounds read low 0.935 | locus YKR001C, strain vps1, active compounds read low 0.998 | locus YLR039C, strain RIC1, active compounds read low 0.792 | locus YLR058C, strain SHM2, active compounds read low 0.97 | locus YLR102C, strain apc9, active compounds read low 0.99 | locus YLR262C, strain YPT6, active compounds read low 0.761 | locus YLR268W, strain sec22, active compounds read low 1 | locus YLR330W, strain CHS5, active compounds read low 0.989 | locus YLR342W, strain FKS1 (second series), active compounds read low 0.987 | locus YLR371W, strain rom2, active compounds read low 1 | locus YLR418C, strain cdc73, active compounds read low 1.06 | locus YML016C, strain PPZ1, active compounds read low 0.987 | locus YML032C, strain rad52, active compounds read low 0.969 | locus YML124C, strain tub3, active compounds read low 0.982 | locus YMR078C, strain ctf18, active compounds read low 0.985 | locus YMR223W, strain ubp8, active compounds read low 0.974 | locus YMR307W, strain GAS1, active compounds read low 0.716 | locus YNL067W, strain RPL9B, active compounds read low 0.951 | locus YNL153C, strain GIM3, active compounds read low 0.996 | locus YNL233W, strain BNI4, active compounds read low 1 | locus YNL250W, strain rad50, active compounds read low 0.981 | locus YNL271C, strain bni1, active compounds read low 0.989 | locus YNL298W, strain CLA4, active compounds read low 0.984 | locus YNL307C, strain MCK1, active compounds read low 1 | locus YNR052C, strain pop2, active compounds read low 0.915 | locus YOL012C, strain htz1 0.999 | locus YOL147C, strain pex11, active compounds read low 0.99 | locus YOR061W, strain CKA2, active compounds read low 0.974 | locus YOR069W, strain VPS5, active compounds read low 0.975 | locus YOR136W, strain idh2, active compounds read low 1.03 | locus YOR144C, strain elg1, active compounds read low 0.992 | locus YOR184W, strain ser1, active compounds read low 0.932 | locus YOR316C, strain cot1, active compounds read low 0.987 | locus YPL241C, strain CIN2, active compounds read low 0.953 | locus YPR119W, strain clb2, active compounds read low 0.976 | locus YPR141C, strain kar3, active compounds read low 0.981 | locus YPR163C, strain tif3, active compounds read low 0.987 | locus YPR167C, strain met16, active compounds read low 0.98 | strain wtn01, active compounds read low 1.04
